Measurements: PubChem BioAssay (NCI)
About 83,000 compounds went through this panel and 20% of them were active in at least one assay; those are over-represented in the sample as a whole.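 For each line, cells grew in 96-well plates with the test compound present at a single concentration for 48 hours.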 Values without a mark were called inactive. Activity calls are given as the source filed them. The calls were made as follows: active = growth percent below 10; inactive = the rest.

How the values were obtained:
Assay in all cases: NCI-60 one-dose screen, 48 h (100 = growth as untreated, 0 = no growth, -100 = all killed)
Details in all cases: 10 µM
NCI-H23 lung = tested on: NCI-H23 lung
NCI-H226 lung = tested on: NCI-H226 lung
NCI-H322M lung = tested on: NCI-H322M lung
HOP-62 NSCLC = tested on: HOP-62 NSCLC
NCI-H460 lung = tested on: NCI-H460 lung
NCI-H522 lung = tested on: NCI-H522 lung
A549/ATCC NSCLC = tested on: A549/ATCC NSCLC
786-0 renal = tested on: 786-0 renal
COLO 205 colon = tested on: COLO 205 colon
DU-145 prostate = tested on: DU-145 prostate
K-562 leukemia = tested on: K-562 leukemia
MDA-MB-231 breast = tested on: MDA-MB-231 breast
RXF 393 renal = tested on: RXF 393 renal
SF-268 CNS = tested on: SF-268 CNS
SF-295 CNS = tested on: SF-295 CNS
SF-539 CNS = tested on: SF-539 CNS
UACC-257 melanoma = tested on: UACC-257 melanoma
M14 melanoma = tested on: M14 melanoma
HCT-15 colon = tested on: HCT-15 colon
MALME-3M melanoma = tested on: MALME-3M melanoma

Compound	growth (NCI-H23 lung) [%]	growth (NCI-H226 lung) [%]	growth (NCI-H322M lung) [%]	growth (HOP-62 NSCLC) [%]	growth (NCI-H460 lung)	growth (NCI-H522 lung)	growth (A549/ATCC NSCLC) [%]	growth (786-0 renal) [%]	growth (COLO 205 colon)	growth (DU-145 prostate)	growth (K-562 leukemia)	growth (MDA-MB-231 breast)	growth (RXF 393 renal)	growth (SF-268 CNS)	growth (SF-295 CNS)	growth (SF-539 CNS)	growth (UACC-257 melanoma)	growth (M14 melanoma)	growth (HCT-15 colon)	growth (MALME-3M melanoma) [%]
C=C(C(=O)c1ccccc1)C(NC(C)(C)C)c1ccccc1 (stereo unspecified)	31.9	67.9	98.6	47.5	26.9%	-83.9% (active)	43.2	23.1	-77% (active)	20.6%	4.27% (active)	-11.3% (active)	-56.1% (active)	7.85% (active)	110%	-24.1% (active)	-15.3% (active)	-33.6% (active)	-48.7% (active)	
COc1ccc2c(c1)C(=O)c1c-2c(=O)n(CCCN(C)C)c2cc(OC)c(OC)cc12	48.8	70.5	80	51.4	10.9%	56.5%	56.3	71.8	100%	26.9%	64.5%	103%	89.4%	46.9%	20.7%	55%	100%	48.4%	82.2%	
COc1ccc(/C=C/C(=O)Nc2ccc(-c3nc4ccc(OC)cc4s3)cc2)cc1	94.7	99.9	112	101	106%	91.2%	103	103	121%	117%	95.7%	111%	112%	116%	106%	102%	111%	106%	111%	
O=C(NN1C(=O)CSC1c1ccc(Cl)cc1)c1cccnc1 (stereo unspecified)	86.8	249	98.9	93.7	103%	87.1%	113	92	110%	52.2%		156%		97%	78.3%	105%	112%	84.1%	119%	88.8
CC1CC(=O)OC(C)C1 (stereo unspecified)	102	93.1	103	92.2	104%	103%	95.8	101	112%	111%		113%	104%	111%	94.6%	98.5%	111%	100%	104%	98.7
COc1ccc2c(c1)sc1nc(-c3ccccc3)c(-c3ccsc3)n12	36	55.8	53.4	36.8	7.9% (active)	-13.4% (active)	31.1	57.5	3.28% (active)	3.69% (active)	13.8%	52.3%	-13.3% (active)	54.3%	-20% (active)	2.07% (active)	39.7%	15.6%	30.5%	
O=C(O)C(SC(C(=O)O)c1ccccc1)c1ccccc1 (stereo unspecified)	99.8	95.9	118	107	110%	108%	103	103	113%	104%	98.6%	115%	106%	106%	115%	115%	104%	109%	99.8%	
Cc1ncc(-c2ccoc2)c(NC2CCCCCC2)n1	97.9	103	80.7	102	106%	82.8%	101	99.2	106%	110%	106%	108%	113%	98.9%	102%	110%	96.4%	101%	103%	
